VDR inh: Inhibitors of the vitamin D receptor (VDR): qHTS. 400,000 tested, 0.93% active. Potency, µM, for the others: max response, negative = inhibition, usual class: inhibitors. VDR-SRC2-3 peptide fluorescence polarization, 2 h. Vitamin D3 receptor (Homo sapiens), P11473; note: % is set by controls: 0 for no effect and ±100 for the full control effect
Target sequence (P11473 whole entry, looked up): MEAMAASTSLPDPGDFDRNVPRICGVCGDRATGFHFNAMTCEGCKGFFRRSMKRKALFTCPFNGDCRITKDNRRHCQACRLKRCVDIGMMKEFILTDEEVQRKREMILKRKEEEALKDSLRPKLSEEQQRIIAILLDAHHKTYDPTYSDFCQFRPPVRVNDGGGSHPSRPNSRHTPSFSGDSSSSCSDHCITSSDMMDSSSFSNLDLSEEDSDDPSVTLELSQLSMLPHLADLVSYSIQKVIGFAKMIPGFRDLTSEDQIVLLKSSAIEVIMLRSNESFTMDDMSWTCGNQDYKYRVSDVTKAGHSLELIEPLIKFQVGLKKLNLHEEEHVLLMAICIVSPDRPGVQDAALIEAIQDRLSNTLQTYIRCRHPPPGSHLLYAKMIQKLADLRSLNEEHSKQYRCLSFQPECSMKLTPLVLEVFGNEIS
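VDR–SRC2-3 interaction, FP format. Cmpds 23 nl via pintool, brief spin, 2 h ambient incubation.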
BAZ2B inh: qHTS Assay for Inhibitors of BAZ2B. Potency, µM (top dose mostly 114 µM), for the others: top-dose activity change, negative = inhibition, usual class: inhibitors. 360,000 tested, 4.4% active. AID 504333, 2011. AlphaScreen BAZ2B-H3K14Ac peptide displacement; note: % is set by controls: 0 for no effect and ±100 for the full control effect; nearly all actives have a fitted effect of over 60% in size
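In this displacement format the biotinylated H3(5-23) peptide acetylated at Lys14 serves as ligand at 50 nM, with BAZ2B at 50 nM in PBS pH 7.4 containing 0.01% Tween-20. Donor and acceptor beads are 10 ug/mL final.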
L3MBTL1 block: qHTS Assay for the Inhibitors of L3MBTL1 | 230,000 tested, 0.66% active | AlphaScreen L3MBTL1–H3K9me1 peptide binding | Potency, µM (highest dose often 57.1 µM), inactives show at the highest dose activity, negative = inhibition, hits mostly inhibitors; note: % is set by controls: 0 for no effect and ±100 for the full control effect; nearly all actives have a fitted effect of over 60% in size
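L3MBTL1 (50 nM) pre-complexed 30 min with biotinylated H3(1-15)K9me1 peptide (75 nM), then compounds added for 30 min at room temperature; AlphaScreen streptavidin donor/nickel chelate acceptor beads (10 ug/mL final) read after 30 min dark incubation.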
HP1b chromo inh: HTS for Inhibitors of HP1-beta Chromodomain Interactions with Methylated Histone Tails; Chromobox protein homolog 1 (Homo sapiens), P83916; AlphaScreen HP1-beta / biotin-H3K9me3 peptide binding; Potency, µM (titrated, usually from 114 µM), inactives show at the top dose activity change, negative = inhibition, hits mostly inhibitors; 390,000 tested, 0.56% active; AID 540317, 2011; note: nearly all actives have a fitted effect of over 70% in size
Target sequence (P83916 whole entry, looked up): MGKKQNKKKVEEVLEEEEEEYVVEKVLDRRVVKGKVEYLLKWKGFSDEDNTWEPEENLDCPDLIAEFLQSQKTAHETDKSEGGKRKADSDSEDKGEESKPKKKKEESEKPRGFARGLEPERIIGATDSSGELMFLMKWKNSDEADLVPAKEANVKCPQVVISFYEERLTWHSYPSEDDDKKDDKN
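Compound inhibition of the preformed complex between 50 nM HP1-beta and 50 nM biotinylated H3K9me3 peptide was read by AlphaScreen. Buffer was PBS pH 7.4 with 0.01% Tween-20. Incubations ran 30 min at room temperature, with 10 ug/mL donor/acceptor beads.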
JMJD2A Tudor inh: qHTS Assay for Inhibitors of JMJD2A-Tudor Domain | Lysine-specific demethylase 4A (Homo sapiens), O75164 | AlphaScreen JMJD2A-Tudor / H3K4me3 peptide binding | Potency, µM (highest dose often 114 µM), for inactives: top-dose activity change, negative = inhibition, actives largely listed as inhibitors | 390,000 tested, 4.4% active | AID 504339, 2011; note: % is set by controls: 0 for no effect and ±100 for the full control effect; nearly all actives have a fitted effect of over 50% in size
PLK1 PBD inh: qHTS for Inhibitors of PLK1-PDB (polo-like kinase 1 - polo-box domain): Primary Screen | Plk1 PBD binding of FITC phosphopeptide, fluorescence polarization | Potency, µM, inactives show max response, negative = inhibition, usual class: inhibitors | Serine/threonine-protein kinase PLK1 (Homo sapiens), P53350 | 360,000 tested, 2.8% active; note: series mostly up to about 57 µM; % is set by controls: 0 for no effect and ±100 for the full control effect; nearly all actives have a fitted effect of over 65% in size
* hit, by the source's call; ? = inconclusive; . = not tested or not shown; [ ] = another dose, or the depositor's remark. Only some compounds are listed: those with a hit (about 6.9% of all), similar ones and a draw of the others. Calls come from the whole dose curve; as a rule, active = well fitted curve in the direction sought with a large enough effect; inconclusive = small, poorly fitted or top-dose-only effect, or another doubt; inactive = no such curve, though single readings can be large; an effect the other way counts as inactive or inconclusive. Potency is the fitted concentration of half-maximal effect.

SMILES	VDR inh	BAZ2B inh	L3MBTL1 block	HP1b chromo inh	JMJD2A Tudor inh	PLK1 PBD inh
S=C1NCN(Cc2cccnc2)CN1	2%	1%	7%	16%	-5%	0%
O=c1cc(-c2ccc(O)cc2)oc2cc(O)c([C@@H]3O[C@H](CO)[C@@H](O)[C@H](O)[C@H]3O)c(O)c12	-6%	.	0%	35%	-23%	7%
O=C1CN(C(=O)CNCc2ccccc2)c2ccccc2N1	-4%	50µM*	1%	?	3.5µM*	-10%
COc1ccc(Br)cc1/C=N/NC(=O)CN1CCN(Cc2ccccc2)CC1	1%	-11%	-20%	5%	-17%	-2%
CC(C)(C)OC(=O)CC(=O)NNC(=O)c1nc2ccccc2[nH]1	.	.	.	.	-32%	.
O=c1c2[nH]c3ccccc3c2nc2n1CCS2	4%	4%	.	29%	4%	-3%
C#CCOCCOCCOCCNc1nc(N2CCN(C(=O)C([C@@H](C)CC)n3cc(C(N)COC(=O)C(F)(F)F)nn3)CC2)nc(N2CCN(C(=O)[C@H](Cc3cc4ccccc4[nH]3)n3cc(C(N)CO)nn3)CC2)n1 (stereo partly drawn)	1%	.	.	29%	50µM*	-2%
CCC(C)NC(=O)Cn1ccc2cc(S(=O)(=O)N3CCCCC3)ccc21 (stereo not drawn)	11%	5%	.	30%	-11%	.
COc1ccc(C(=O)CC(=O)C(=O)Nc2ccccc2)cc1	18%	71µM*	.	50%	-14%	-1%
COc1c(-c2ccc(O)c(O)c2)oc2cc(O)cc(O)c2c1=O	-7%	35µM*	.	2%	?	-7%
O=C(NCc1ccccc1)C1Nc2ccc(OC(F)(F)F)cc2C2C=CCC12 (stereo not drawn)	-18%	.	.	16%	-31%	-9%
CCOC(=O)c1ccc(NC(=O)NCCc2cnc[nH]2)cc1	19%	-11%	-1%	31%	-21%	2%
O=C(NC1CCCCC1)c1nc2c(nnn2Cc2ccccc2Cl)c(=O)[nH]1	7%	2%	10%	18%	-4%	-14%
COc1ccc(NS(=O)(=O)c2ccc3oc(SC)nc3c2)cc1	0%	-1%	.	?	-8%	21µM*
CCC(C)NCCOCCSc1ccc(Cl)cc1 (stereo not drawn)	4%	79µM*	7%	?	3.5µM*	-17%
CN1CCN(C(CNC(=O)c2ccccc2)c2ccc3c(c2)OCO3)CC1 (stereo not drawn)	6%	7%	.	11%[57 µM]	-7%	.
CCn1c(SCC(=O)NNC(=O)c2ccco2)nnc1-c1ccco1	0%	-5%	.	-19%	-8%	?
CCOC(=O)C1CCN(S(=O)(=O)CCNC(=O)c2ccc(F)cc2)CC1	-15%	-4%	3%	26%	-8%	-6%
Cc1cc(OCCN2CC(C)OC(C)C2)ccc1[N+](=O)[O-] (stereo not drawn)	3%	?	3%	?	2.8µM*	-4%
Nc1nc(O)c(Sc2ccccc2[N+](=O)[O-])c(=O)[nH]1	-10%	-5%	.	26%	-4%	12µM*
COc1cc(/C=C(\C#N)C(=O)c2ccc(O)c(O)c2)cc(I)c1O	?	40µM*	0.32µM*	8.9µM*	8.9µM*	40%
O=C(Nc1ccccc1SC(=O)c1ccccc1)c1ccccc1	.	.	.	.	.	4.2µM*
CC(C)(CCC(=S)N1CCOCC1)C1CCCCC1	?	2%	13%	-20%	1%	12µM*
Cc1ccc(C)c(NC(=O)Cn2cc(C(=O)C3CCCCC3)c3ccccc32)c1	-4%	3%[57.1 µM]	.	32%	-3%	.
COc1cccc(NC(=O)c2nn(-c3ccc(C)cc3)c(=O)n(C)c2=O)c1	11%	20%	.	31%[57 µM]	-17%	.
SMILES	VDR inh	BAZ2B inh	L3MBTL1 block	HP1b chromo inh	JMJD2A Tudor inh	PLK1 PBD inh
COc1cc(OC)c(OC)cc1CCC(C)NCCC(c1ccccc1)c1ccccc1 (stereo not drawn)	-13%	13µM*	.	?	45µM*	-5%
COc1ccc(C2=NN(c3nc(C(=O)O)cs3)C(O)(C(F)(F)F)C2)c(OC)c1 (stereo not drawn)	10%	50µM*	-23%	73%	1%	-4%
Cc1sc2ncnc(N3CCC(C(=O)Nc4nc(-c5ccc(F)cc5)cs4)CC3)c2c1C	-19%	4%	-2%	9%	-17%	-7%
COc1ccc(CCN(C)Cc2c(O)ccc3ccccc23)cc1OC	?	-7%	.	-17%	50µM*	21µM*
O=C(CSc1nnc(-c2cccnc2)n1-c1ccccc1)Nc1ccccn1	-18%	-4%	.	?	-34%[11.4 µM]	3.4µM*
CCCCN(CC(=O)NCCOC)C(=O)Cn1nnc2ccccc21	7%	3%	.	21%	-20%	-4%
Cc1cc(-c2ccccc2)nc(N/N=C/c2ccc(N(C)C)cc2)n1	3%	.	.	?	35µM*	-6%
CN(C)C(=O)c1cn(CCC#N)nc1-c1ccc2ccccc2c1	-8%	-2%	1%	26%	-3%	-14%
O=C1c2ccccc2C(Nc2ccc3c(c2)OCO3)N1Cc1ccco1 (stereo not drawn)	-2%	45µM*	-7%	?	56µM*	5%
CN(C)C(=S)N=c1ssc(=S)n1Cc1cccnc1	50µM*	.	.	?	?	27µM*
CC(C)(C)c1cc(NCCCn2ccnc2)n2ncc(-c3ccccc3)c2n1	-1%	56µM*	-9%	10%	?	2%
COc1ccc(/C(C)=N/NC(=S)NCCc2ccccc2)c(O)c1	13%	?	.	8%	-31%	2%
O=C(CCc1nnc2ccc(NCc3ccccc3)nn12)NC1CCCCC1	-13%	?	.	12%	?	24µM*
O=c1c(N2CCN(c3cccc(C(F)(F)F)c3)CC2)csc2ccccc12	10%	-20%	.	-11%	45µM*	.
NC1=CC(=O)C(=O)c2ccccc21	45µM*	.	.	-1%	-17%	-22%
Cn1cc(S(=O)(=O)c2ccc(Cl)cc2)c(=O)c2cc(F)c(N3CCCC3)cc21	17%	5%	.	21%	-10%	.
CCOC(=O)c1cnc2c(-c3ccc(Cl)cc3)cnn2c1C	-4%	1%	13%	54%	14%	0%
CCCCn1c(-c2csc(CC)c2)n[nH]c1=S	-7%	-36%	-7%	-19%	40µM*	-13%

Screening data: PubChem, National Center for Advancing Translational Sciences (NCATS)
